Measured values reported in PubChem BioAssay.

Experiments:
[1] = test system: Botulinum neurotoxin type F light chain protease (Clostridium botulinum); test: Clostridium botulinum type F light chain protease inhibitors, microsphere substrate cleavage, validation (AID 588459); details: multiplex microsphere protease substrate cleavage assay, flow cytometry; at 10 µM; active compounds read high
[2] = biological target: Botulinum neurotoxin type A (Clostridium botulinum) (UniProt P0DPI0); test: BoNT/A light chain protease inhibitors, biochemical, multiplex microsphere flow cytometry, validation set (AID 588460); details: at 10 µM, active compounds read high
[3] = biological target: Lethal factor (Bacillus anthracis) (UniProt P15917); test: Bacillus anthracis lethal factor inhibition, microsphere flow cytometry protease assay, validation at 10 µM (AID 588461); details: multiplex microsphere protease cleavage assay, active compounds read high

Measured: inhibition

Sequence of Lethal factor (Bacillus anthracis) (P15917 whole entry, looked up): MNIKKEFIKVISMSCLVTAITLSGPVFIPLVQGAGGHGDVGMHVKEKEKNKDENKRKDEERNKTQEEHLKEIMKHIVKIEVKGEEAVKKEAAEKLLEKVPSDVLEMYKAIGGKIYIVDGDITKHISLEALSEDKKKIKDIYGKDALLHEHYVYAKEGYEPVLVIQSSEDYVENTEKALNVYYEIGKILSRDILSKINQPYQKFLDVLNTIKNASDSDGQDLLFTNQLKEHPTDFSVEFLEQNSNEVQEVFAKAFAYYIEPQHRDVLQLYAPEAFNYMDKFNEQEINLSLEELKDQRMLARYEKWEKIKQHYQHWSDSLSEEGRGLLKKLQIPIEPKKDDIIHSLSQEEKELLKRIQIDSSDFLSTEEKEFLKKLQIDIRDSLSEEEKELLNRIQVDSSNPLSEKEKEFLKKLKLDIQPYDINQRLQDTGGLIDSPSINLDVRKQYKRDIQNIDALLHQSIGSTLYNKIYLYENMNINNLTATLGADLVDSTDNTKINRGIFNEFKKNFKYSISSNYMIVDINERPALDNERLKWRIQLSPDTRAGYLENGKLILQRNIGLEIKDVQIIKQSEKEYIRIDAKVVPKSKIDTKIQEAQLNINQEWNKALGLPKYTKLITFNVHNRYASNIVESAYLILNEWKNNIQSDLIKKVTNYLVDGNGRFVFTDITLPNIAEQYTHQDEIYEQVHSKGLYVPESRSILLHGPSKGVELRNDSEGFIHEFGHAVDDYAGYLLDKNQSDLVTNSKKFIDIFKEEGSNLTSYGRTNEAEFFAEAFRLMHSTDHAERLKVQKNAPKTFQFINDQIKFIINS
Sequence of Botulinum neurotoxin type A (Clostridium botulinum) (P0DPI0 whole entry, looked up): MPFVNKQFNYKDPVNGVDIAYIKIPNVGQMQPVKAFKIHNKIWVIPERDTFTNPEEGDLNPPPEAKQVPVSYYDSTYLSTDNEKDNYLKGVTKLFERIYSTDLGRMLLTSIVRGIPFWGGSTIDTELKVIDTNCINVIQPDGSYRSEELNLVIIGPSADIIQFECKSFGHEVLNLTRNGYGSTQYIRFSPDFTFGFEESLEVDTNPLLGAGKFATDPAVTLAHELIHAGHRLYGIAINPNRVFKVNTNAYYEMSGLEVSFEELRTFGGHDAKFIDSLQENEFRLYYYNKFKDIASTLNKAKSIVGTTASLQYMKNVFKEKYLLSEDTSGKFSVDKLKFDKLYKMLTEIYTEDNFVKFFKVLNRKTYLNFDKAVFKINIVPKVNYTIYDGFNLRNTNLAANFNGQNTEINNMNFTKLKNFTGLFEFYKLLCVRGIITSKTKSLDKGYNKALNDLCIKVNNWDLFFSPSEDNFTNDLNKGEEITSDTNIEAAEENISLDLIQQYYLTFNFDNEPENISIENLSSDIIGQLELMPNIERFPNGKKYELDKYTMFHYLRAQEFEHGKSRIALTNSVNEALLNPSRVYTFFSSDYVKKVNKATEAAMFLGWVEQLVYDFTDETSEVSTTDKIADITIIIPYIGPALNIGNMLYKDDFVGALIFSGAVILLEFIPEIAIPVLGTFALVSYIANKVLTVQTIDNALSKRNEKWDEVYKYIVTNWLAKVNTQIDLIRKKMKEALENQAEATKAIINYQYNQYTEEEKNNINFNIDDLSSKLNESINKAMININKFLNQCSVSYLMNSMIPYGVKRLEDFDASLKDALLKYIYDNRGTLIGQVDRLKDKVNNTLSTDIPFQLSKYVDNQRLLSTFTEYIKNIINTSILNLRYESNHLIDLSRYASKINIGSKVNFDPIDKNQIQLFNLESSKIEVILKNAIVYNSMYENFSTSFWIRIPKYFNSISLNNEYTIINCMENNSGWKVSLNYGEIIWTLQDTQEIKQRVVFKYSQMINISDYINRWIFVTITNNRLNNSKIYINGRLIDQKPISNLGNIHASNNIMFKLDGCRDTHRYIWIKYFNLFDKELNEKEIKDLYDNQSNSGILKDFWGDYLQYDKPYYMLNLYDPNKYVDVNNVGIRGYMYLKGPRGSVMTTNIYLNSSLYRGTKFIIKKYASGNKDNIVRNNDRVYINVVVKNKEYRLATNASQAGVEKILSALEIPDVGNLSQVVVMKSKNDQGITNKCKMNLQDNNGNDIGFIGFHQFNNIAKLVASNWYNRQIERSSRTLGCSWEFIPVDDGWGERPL

CC(=O)c1cn(C)c(=O)[nH]c1=O
inactive: [1] 2.9% | [2] 1.3% | [3] -0.5%

COCc1cc(=O)[nH]c(Nc2nc3ccccc3o2)n1
inactive: [1] -3.7% | [2] -0.7% | [3] 0.7%

CN(C)c1ccc(CNCCC(Cc2ccccc2)c2ccco2)cc1 (configuration not stated)
inactive: [1] -4.5% | [2] -0.8% | [3] -8.8%

Nc1ccc2cn[nH]c2c1
inactive: [1] -8.4% | [2] -2.9% | [3] -16.3%

CC12CN3CC(C)(CN(C1)C3c1ccc([N+](=O)[O-])o1)C2 (configuration not stated)
inactive: [1] -3.2% | [2] -1.4% | [3] -5.6%

CCCCC[C@H](O)/C=C/[C@@H]1[C@@H](C/C=C\CCCC(=O)OC)[C@@H](O)C[C@H]1O
inactive: [1] -3.3% | [2] -1% | [3] -1.1%

O=C(O)/C=C/c1cccc(OCc2ccccc2)c1
inactive: [1] -2.1% | [2] -0.9% | [3] 3.3%

Cc1cc(C(=O)NC(CC(C)C)C(=O)O)cc(C)c1[N+](=O)[O-] (configuration not stated)
inactive: [1] -4.1% | [2] -0.3% | [3] -5.7%

Cc1ncc(CN2CCC(CO)(CCc3ccccc3)CC2)s1
inactive: [1] 1.3% | [2] 0.2% | [3] -3%

COc1ccc(-c2[nH]ncc2CN(CCO)Cc2cccs2)c(F)c1
inactive: [1] -1.2% | [2] 0.8% | [3] 5.8%

CN(C)c1ccc(C(CN)c2c[nH]c3ccccc23)cc1 (configuration not stated)
inactive: [1] -5.8% | [2] -1.5% | [3] -3.4%

COC(=O)CSc1nc2ccc(N)cc2s1
inactive: [1] 2.6% | [2] -1% | [3] 1.5%

Cc1cccc(OCC(=O)Nc2ccc(C(=O)NCC(C)C)cc2)c1
inactive: [1] 4.2% | [2] 0.3% | [3] -4.3%

COc1ccc(-c2csc(-c3cccnc3)n2)cc1C
inactive: [1] -2% | [2] -1.6% | [3] -5.1%

O=C(NC1CCCCC1)c1cc2nc(-c3ccco3)cc(C(F)(F)F)n2n1
inactive: [1] 2.6% | [2] 1.2% | [3] 0.5%

O=C(OCCN1CCCC1)C1(c2ccccc2)CCCC1
inactive: [1] -3.9% | [2] -2.9% | [3] 2.6%

O=c1c(-c2ccc3c(c2)OCCO3)coc2cc(OC3OC(CO)C(O)C(O)C3O)ccc12 (configuration not stated)
inactive: [1] 0.2% | [2] 0.1% | [3] 6.4%

OC[C@@H](O)[C@@H](O[C@H]1O[C@H](CO)[C@@H](O)[C@H](O)[C@H]1O)[C@H](O)[C@@H](O)CO
inactive: [1] 3.7% | [2] 0.6% | [3] 3.8%

COC(=O)c1[nH]c(=O)c2ccccc2c1O
inactive: [1] 0.4% | [2] 0.2% | [3] -1.7%

O=C(N/C(=C/C=C\c1ccccc1)C(=O)N1CCOCC1)c1ccc(Br)cc1
inactive: [1] 3.8% | [2] 0.6% | [3] -3.6%

CC(C)(C)OC(=O)N1CC(O)CC1C(=O)OCC(=O)c1ccc(Cl)cc1 (configuration not stated)
inactive: [1] -2.2% | [2] -2.3% | [3] 0.1%

O=C(Nc1ccc(Cl)cn1)Nc1ccccc1Cl
inactive: [1] 2.9% | [2] 0.2% | [3] -4.9%

COc1ccc(CCN2C(=O)CSC2c2ccc(OC)c(OC)c2)cc1OC (configuration not stated)
inactive: [1] -3.4% | [2] 0.4% | [3] 6.7%

COc1ccc(S(N)(=O)=O)cc1C(N)=O
inactive: [1] 1.6% | [2] 0.4% | [3] -0.3%

Cc1cc(-c2nn(-c3ccccc3F)cc2CN2CCCC(O)C2)c(C)s1 (configuration not stated)
inactive: [1] 3% | [2] 0.2% | [3] -0.9%

O=C(O)CCCCCNC(=O)Nc1ccc2c(c1)OCCO2
inactive: [1] 1.3% | [2] -1.4% | [3] -10.1%

COc1cc2c(cc1OC)-c1cc(OCc3ccccc3Cl)nc(=O)n1CC2
inactive: [1] -0.4% | [2] 0.1% | [3] 0.1%

CCN(CC)CCOC(=O)C1(C2CCCCC2)CCCCC1
inactive: [1] 1.9% | [2] 1% | [3] -2.4%

CCCC(=O)O[C@]1(C(=O)COC(C)=O)CC[C@H]2[C@@H]3C[C@H](F)C4=CC(=O)C=C[C@]4(C)[C@@]3(F)[C@@H](O)C[C@@]21C
inactive: [1] -1.4% | [2] 0.4% | [3] -0.6%
